These results are taken from PubChem BioAssay (EPA / NIEHS).

The source made the active and inactive calls. The calls were made as follows: active = hit-call score of the fitted dose curve at least 0.9, where 1 is the maximum; inactive = score below 0.9.

Common to all, as to details: mRNA level, 48 h; actives raise or lower the signal
Read-out in assay [1]: ATP-citrate lyase (ACLY), ACLY (gene 47)
Description: LTEA_HepaRG_ACLY: Life Technologies and Expression Analysis (LTEA) Assay for ATP-citrate lyase (ACLY) using HepaRG (AID 2283466). An outline of the steps: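 HepaRG, 48 h exposure, 8-pt half-log dilutions (top 100 uM), 0.5% DMSO. Readout: ACLY mRNA, TaqMan qRT-PCR, housekeeping-normalized (ACTB/GAPDH/POLR2A). Bidirectional curve fit vs DMSO.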

Read-out in assay [2]: Alkaline Phosphatase, Placental (ALPP) gene, ALPP (gene 250)
Description: LTEA_HepaRG_ALPP: Life Technologies and Expression Analysis (LTEA) Assay for Alkaline Phosphatase, Placental (ALPP) gene using HepaRG (AID 2283468).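 As to AC50: differentiated human HepaRG liver cells in serum-free induction medium.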 An outline of the steps:
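Using human liver HepaRG cells, chemicals are tested in duplicate over 48 h at half-log concentrations topping at 100 uM; phenobarbital 1 mM serves as induction control. ALPP mRNA change by qRT-PCR, bidirectional fit against vehicle.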

Read-out in assay [3]: Bcl-2 (BAD) gene, BAD (gene 572)
In words: LTEA_HepaRG_BAD: Life Technologies and Expression Analysis (LTEA) Assay for Bcl-2 (BAD) gene using HepaRG (AID 2283469). An outline of the steps: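 BAD transcript change, measured by qRT-PCR against three housekeeping genes and fitted in both directions relative to 0.5% DMSO, after 48 h chemical treatment of human HepaRG liver cells at concentrations up to 100 uM.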

Read-out in assay [4]: Bcl-2 (BAX) gene, BAX (gene 581)
Description: LTEA_HepaRG_BAX: Life Technologies and Expression Analysis (LTEA) Assay for Bcl-2 (BAX) gene using HepaRG (AID 2283470). An outline of the steps: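 HepaRG (human liver), 48 h exposure, duplicate wells. 8-pt curve, half-log from 100 uM, 0.5% DMSO. BAX transcript by TaqMan qRT-PCR; ACTB/GAPDH/POLR2A normalization; gain or loss vs DMSO baseline.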

Read-out in assay [5]: Alpha-fetoprotein (AFP) gene, AFP (gene 174)
Description: LTEA_HepaRG_AFP: Life Technologies and Expression Analysis (LTEA) Assay for Alpha-fetoprotein (AFP) gene using HepaRG (AID 2283472). An outline of the steps:
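HepaRG, single lot; 48 h post-plating -> serum-free induction medium; cpd 8-pt, 100 uM top, half-log, 0.5% DMSO, duplicate, 48 h. RNA -> qRT-PCR AFP, norm ACTB/GAPDH/POLR2A. Bidirectional fit vs DMSO.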

Read-out in the next assay: BCL2L11 (gene 10018)
Description: LTEA_HepaRG_BCL2L11: Life Technologies and Expression Analysis (LTEA) Assay for Bcl-2 (BCL2L11) gene using HepaRG (AID 2283473). An outline of the steps: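 Human hepatic HepaRG cultures are treated 48 h with test chemicals (maximum 100 uM, 0.5% DMSO vehicle). Expression of BCL2L11 is measured by qRT-PCR against ACTB, GAPDH and POLR2A, with activity in either direction scored relative to vehicle.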

Read-out in assay [6]: Apolipoprotein A-V (APOA5) gene, APOA5 (gene 116519)
In words: LTEA_HepaRG_APOA5: Life Technologies and Expression Analysis (LTEA) Assay for Apolipoprotein A-V (APOA5) gene using HepaRG (AID 2283474). An outline of the steps: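 Concentration-response of APOA5 expression in HepaRG: eight half-log doses to 100 uM, 48 h, qRT-PCR normalized to ACTB/GAPDH/POLR2A, bidirectional fitting with 0.5% DMSO as baseline.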

Read-out in assay [7]: Apoptosis regulator Bcl-2 (Homo sapiens) (UniProt P10415)
In words: LTEA_HepaRG_BCL2: Life Technologies and Expression Analysis (LTEA) Assay for Bcl-2 gene using HepaRG (AID 2283475). An outline of the steps:
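HepaRG, plated 48 h then switched to serum-free induction medium; dosed 48 h, 8 conc. (max 100 uM, half-log steps), duplicate, 0.5% DMSO. Lysis in RLT, RNA isolated, TaqMan qRT-PCR for BCL2; ACTB/GAPDH/POLR2A normalisation; bidirectional fit vs DMSO.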

Read-out in assay [8]: Bcl-2 (BID) gene, BID (gene 637)
In words: LTEA_HepaRG_BID: Life Technologies and Expression Analysis (LTEA) Assay for Bcl-2 (BID) gene using HepaRG (AID 2283476). An outline of the steps: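 Transcript levels of BID, measured by qRT-PCR and normalized to three housekeeping genes, were fitted bidirectionally against DMSO controls. Cells were HepaRG, dosed 48 h at up to 100 uM.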

Read-out in the next assay: Caspase-3 (Homo sapiens) (UniProt P42574)
In words: LTEA_HepaRG_CASP3: Life Technologies and Expression Analysis (LTEA) Assay for cysteine-aspartic acid protease (CASP3) using HepaRG (AID 2283477). An outline of the steps:
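Transcript-level assay: CASP3 mRNA in human HepaRG after 48 h treatment, eight half-log concentrations from 100 uM in 0.5% DMSO, quantified by qRT-PCR.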

Read-out in assay [9]: Cytochrome P450 (CYP24A1), CYP24A1 (gene 1591)
In words: LTEA_HepaRG_CYP24A1: Life Technologies and Expression Analysis (LTEA) Assay for Cytochrome P450 (CYP24A1) using HepaRG (AID 2283478). An outline of the steps:
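Gene expression of CYP24A1 by TaqMan qRT-PCR in HepaRG after 48 h treatment, highest concentration 100 uM; activity fitted in both directions relative to DMSO vehicle.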

Read-out in assay [10]: Cytochrome P450 (CYP1A2), CYP1A2 (gene 1544)
Description: LTEA_HepaRG_CYP1A2: Life Technologies and Expression Analysis (LTEA) Assay for Cytochrome P450 (CYP1A2) using HepaRG (AID 2283479). An outline of the steps:
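In duplicate wells, HepaRG cultures maintained in 0.5% DMSO were treated 48 h across an 8-point, half-log series topping at 100 uM; phenobarbital (1 mM) served as induction control. Expression was read by qRT-PCR.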

Read-out in assay [11]: cysteine-aspartic acid protease (CASP8), CASP8 (gene 841)
In words: LTEA_HepaRG_CASP8: Life Technologies and Expression Analysis (LTEA) Assay for cysteine-aspartic acid protease (CASP8) using HepaRG (AID 2283480). An outline of the steps: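 HepaRG, 48 h exposure, duplicate wells; 8 conc, half-log from 100 uM, 0.5% DMSO. Serum-free induction medium. CASP8 mRNA by TaqMan qRT-PCR, norm. ACTB/GAPDH/POLR2A; gain/loss fitted vs DMSO.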

Read-out in assay [12]: Cytochrome P450 (CYP2B6), CYP2B6 (gene 1555)
In words: LTEA_HepaRG_CYP2B6: Life Technologies and Expression Analysis (LTEA) Assay for Cytochrome P450 (CYP2B6) using HepaRG (AID 2283481). An outline of the steps: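 Human HepaRG, 48 h dosing, 0.5% DMSO vehicle, top dose 100 uM. CYP2B6 transcript by qRT-PCR, housekeeping-normalized, bidirectional curve fit.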

Read-out in assay [13]: Cytochrome P450 2C19 (Homo sapiens) (UniProt P33261)
In words: LTEA_HepaRG_CYP2C19: Life Technologies and Expression Analysis (LTEA) Assay for CYP2C19 using HepaRG (AID 2283482). An outline of the steps:
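Endpoint: CYP2C19 mRNA change, bidirectional fit vs 0.5% DMSO. Cells: HepaRG, 48 h exposure, eight-point series topping at 100 uM. Quantitation: qRT-PCR normalized to ACTB, GAPDH, POLR2A.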

Read-out in a further assay: CYP2C8 (gene 1558)
In words: LTEA_HepaRG_CYP2C8: Life Technologies and Expression Analysis (LTEA) Assay for CYP2C8 using HepaRG (AID 2283483). An outline of the steps:
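CYP2C8 mRNA induction or loss, by qRT-PCR normalized to ACTB/GAPDH/POLR2A, is read in HepaRG cells after 48 h treatment. Concentrations run from 100 uM down in half-log dilutions, with 0.5% DMSO as vehicle and baseline.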

Read-out in the next assay: CYP2C9 (gene 1559)
In words: LTEA_HepaRG_CYP2C9: Life Technologies and Expression Analysis (LTEA) Assay for CYP2C9 using HepaRG (AID 2283484). An outline of the steps:
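Cells plated 48 h, switched to serum-free induction medium, then treated in duplicate for 48 h at eight concentrations (max 100 uM, 0.5% DMSO). RNA then analysed by qRT-PCR for CYP2C9; curves fitted in both directions relative to DMSO.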

Read-out in the next assay: CYP2E1 (gene 1571)
In words: LTEA_HepaRG_CYP2E1: Life Technologies and Expression Analysis (LTEA) Assay for CYP2E1 using HepaRG (AID 2283485). An outline of the steps: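 Human liver line HepaRG, plated 48 h, then serum-free induction medium + chemical x 48 h; 8-pt CRC from 100 uM, half-log, 0.5% DMSO, n=2. Readout: CYP2E1 mRNA qRT-PCR vs ACTB/GAPDH/POLR2A; bidirectional fit vs DMSO.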

Sequence of Cytochrome P450 2C19 (Homo sapiens) (P33261 whole entry, looked up): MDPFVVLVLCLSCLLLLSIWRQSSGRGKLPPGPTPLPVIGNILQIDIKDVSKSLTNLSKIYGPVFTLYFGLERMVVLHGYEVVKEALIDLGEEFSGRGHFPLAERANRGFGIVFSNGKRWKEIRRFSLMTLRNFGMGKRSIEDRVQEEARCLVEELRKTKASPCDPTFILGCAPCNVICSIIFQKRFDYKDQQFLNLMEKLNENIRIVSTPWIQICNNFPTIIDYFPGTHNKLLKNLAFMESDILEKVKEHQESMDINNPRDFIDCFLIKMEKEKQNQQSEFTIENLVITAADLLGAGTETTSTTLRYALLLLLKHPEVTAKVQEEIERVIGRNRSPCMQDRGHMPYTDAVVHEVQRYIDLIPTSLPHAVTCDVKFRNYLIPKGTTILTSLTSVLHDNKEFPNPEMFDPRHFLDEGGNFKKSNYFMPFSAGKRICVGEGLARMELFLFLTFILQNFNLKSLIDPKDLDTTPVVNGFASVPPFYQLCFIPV
Sequence of Apoptosis regulator Bcl-2 (Homo sapiens) (P10415 whole entry, looked up): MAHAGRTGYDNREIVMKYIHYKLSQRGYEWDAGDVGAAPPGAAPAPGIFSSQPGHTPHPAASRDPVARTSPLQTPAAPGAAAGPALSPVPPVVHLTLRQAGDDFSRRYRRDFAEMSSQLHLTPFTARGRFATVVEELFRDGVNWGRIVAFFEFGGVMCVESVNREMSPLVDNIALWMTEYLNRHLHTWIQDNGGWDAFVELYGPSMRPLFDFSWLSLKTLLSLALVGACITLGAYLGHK
Sequence of Caspase-3 (Homo sapiens) (P42574 whole entry, looked up): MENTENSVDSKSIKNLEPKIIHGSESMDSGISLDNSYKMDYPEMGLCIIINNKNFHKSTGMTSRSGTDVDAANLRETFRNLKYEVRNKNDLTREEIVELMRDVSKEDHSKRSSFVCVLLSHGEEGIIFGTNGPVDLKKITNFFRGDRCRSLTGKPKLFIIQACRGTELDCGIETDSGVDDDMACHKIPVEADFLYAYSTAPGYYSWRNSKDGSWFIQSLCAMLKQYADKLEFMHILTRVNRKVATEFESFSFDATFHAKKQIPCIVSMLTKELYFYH

The term AC50 denotes the midpoint of the concentration-response curve, whichever way the signal moves. On to `O=C1CN(N=Cc2ccc([N+](=O)[O-])o2)C(=O)N1`, for which the compound was called inactive (in assay [1]; in [3]; in assay [4]; in assay [5]; with BCL2L11 (gene 10018); in [6]). For the same compound, the call (in [8]; in the assay with Caspase-3 (Homo sapiens); in assay [9]; in assay [10]; in [11]; in assay [13]) was inactive. For the same compound, the compound was called inactive with CYP2C9 (gene 1559). In addition, the AC50 is 75 µM (active) in [2]; 80.7 µM (active) in [7]; 50 µM (active) in assay [12]; 50 µM (active) in the assay with CYP2C8 (gene 1558); 52.7 µM (active) with CYP2E1 (gene 1571).

On to `CC(C)C(=O)Nc1ccc([N+](=O)[O-])c(C(F)(F)F)c1`, for which the AC50 in [1] was 17.6 µM (active); in [2] it was 50 µM (active); in [4], 50 µM (active); in [5] it was 58.5 µM (active); in [6], 65.9 µM (active); in assay [7], 90.3 µM (active). Also, the AC50 in assay [10] is 14.9 µM (active); in [13], 77.3 µM (active); in the assay with CYP2C8 (gene 1558), 15.8 µM (active); in the assay with CYP2C9 (gene 1559) it was 66 µM (active). Also, the compound was classed as inactive (in [3]; in the assay with BCL2L11 (gene 10018); in assay [8]; in the assay with Caspase-3 (Homo sapiens); in assay [9]; in assay [11]).

For `CC[C@H](C)C(=O)O[C@H]1C[C@H](O)C=C2C=C[C@H](C)[C@H](CC[C@@H](O)C[C@@H](O)CC(=O)O)[C@H]21`, the AC50 in assay [1] was 9.05 µM (active); in [10], 3.09 µM (active); in the assay with CYP2E1 (gene 1571), 50 µM (active). For the same compound, the compound was classed as inactive (in assay [2]; in [3]; in [4]; in assay [5]; in the assay with BCL2L11 (gene 10018); in assay [6]). The compound was called inactive (in [7]; in assay [8]; with Caspase-3 (Homo sapiens); in assay [9]; in assay [11]; in [12]). For the same compound, the outcome (in assay [13]; with CYP2C8 (gene 1558); in the assay with CYP2C9 (gene 1559)) was inactive.
